± gives the standard deviation.
These compounds were tested on RAW-Dual (murine macrophage reporter line) (assay: IRF reporter (Lucia luciferase) activity fold change vs agonist alone; higher = enhanced IRF activity). Details: modulator concentration 10 µM; agonist: LPS 0.1 ug/mL.
Procedure, shortened: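 Overnight stimulation with a PRR agonist followed pre-incubation for 1 hour at 37 °C with compound at 10 μM final. This was done in RAW-Dual murine macrophage reporter cells seeded at 50 000 per well in 384-well plates. NF-κB (SEAP, QUANTI-Blue absorbance at 620 nm) and IRF (Lucia luciferase, QUANTI-Luc luminescence) were read from the supernatant. Each reporter's fold change relative to the mean agonist-only control on the same plate was averaged over replicate plates.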
`CCOc1ccc(OCCCCOc2cccc(C)c2)cc1` gave an IRF reporter of 1.27 ± 0.18. With `O=C(CCc1csc(NC(=O)c2ccco2)n1)Nc1ccc(Cl)cc1` the IRF reporter was 1.44 ± 0.23. `COc1ccc(Nc2nc(Nc3ccc4ncccc4c3)nc(N3CCOCC3)n2)cc1` gave an IRF reporter of 1.61 ± 0.24. `O=C(NC12CC3CC(CC(C3)C1)C2)N1CCOCC1` showed an IRF reporter of 1.22 ± 0.21. `CC[C@H](C)C(=O)O[C@H]1C[C@@H](C)C=C2C=C[C@H](C)[C@H](CC[C@@H]3C[C@@H](O)CC(=O)O3)[C@H]21` showed an IRF reporter of 0.795 ± 0.055. Compound `CC(=O)Nc1ccc(NC(=S)NC(=O)C=Cc2ccc(Cl)cc2)cc1` has an IRF reporter of 0.932 ± 0.1. For `COc1ccc(C=NNC(=O)CSc2nnc(-c3ccccc3)n2-c2ccccc2)cc1OC`, the IRF reporter was 0.958 ± 0.056. Work on `Cl.Fc1ccc(C2CCNCC2COc2ccc3c(c2)OCO3)cc1` (configuration not stated) yielded an IRF reporter of 1.05 ± 0.18. `CCCOc1ccc(C=CC(=O)Nc2ccc(S(=O)(=O)Nc3ncccn3)cc2)cc1OC` gave an IRF reporter of 1.27 ± 0.18. For `O=c1c(O)c(-c2cc(O)c(O)c(O)c2)oc2cc(O)cc(O)c12`, the IRF reporter was 0.894 ± 0.23. In the case of `CC(=NNC(=O)COc1ccc(Cl)cc1[N+](=O)[O-])c1cccc(Br)c1`, the IRF reporter is reported as 1.47 ± 0.22. For `CCCCCn1c(=O)[nH]c2cc(C(=O)N3CCN(C(=O)OCC)CC3)ccc2c1=O`, the IRF reporter was 1.45 ± 0.11. With `CC(C)(C)NCC(=O)Nc1ccc(S(N)(=O)=O)cc1` the IRF reporter was 1.52 ± 0.098. For `NC(=O)c1ccc(N2CCOCC2)c([N+](=O)[O-])c1`, the IRF reporter was 1.02 ± 0.05. For `O=C(c1ccc(OC(F)(F)F)cc1)N1CCC(Oc2cccnn2)CC1`, the IRF reporter was 1.08 ± 0.065. In the case of `CC(NCCC(c1ccccc1)c1ccccc1)c1ccccc1.Cl` (configuration not stated), the IRF reporter is reported as 0.929 ± 0.13. Work on `COc1ccc(CCN(C)CCCC(C#N)(c2ccc(OC)c(OC)c2)C(C)C)cc1OC.Cl` (configuration not stated) yielded an IRF reporter of 1.32 ± 0.26.

From the supplement of paper PMC10646978
